Shiga inhibitor = A qHTS for Small Molecule Inhibitors of Shiga Toxin. Vero cells, Shiga toxin protein synthesis inhibition reporter. hit rate 9.2% among 290,000. inhibition, % at 38.7 µM. AID 2315, 2010; in the data active = inhibition mostly above about 28%, no sharp cut-off; inactive = mostly below about 43%; note: 0% is about no effect
Cycloheximide cs = Cycloheximide Counterscreen for Small Molecule Inhibitors of Shiga Toxin | cell reporter, cycloheximide protein synthesis inhibition counterscreen | max response, % | hit rate 12% among 300,000; in the data active = max response mostly above about 13%, no sharp cut-off; inactive = mostly below about 14%; note: read at 38.3 µM for the half of the compounds with a filed dose; 0% is about no effect
AmpC inh detg = qHTS Inhibitors of AmpC Beta-Lactamase (assay with detergent); P00811; AmpC hydrolysis of nitrocefin, absorbance 480 nm, 0.01% Triton; Potency, µM (doses to about 114 µM), without a hit: at the top dose activity change, negative = inhibition, actives largely listed as inhibitors; hit rate 0.041% among 370,000; AID 485294, 2010;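 note: potency is the fitted concentration of half-maximal effect; 0% = no-compound wells and -100% = no-enzyme wells; nearly all actives have a fitted effect of over 25% in size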
Target sequence (P00811 whole entry, looked up): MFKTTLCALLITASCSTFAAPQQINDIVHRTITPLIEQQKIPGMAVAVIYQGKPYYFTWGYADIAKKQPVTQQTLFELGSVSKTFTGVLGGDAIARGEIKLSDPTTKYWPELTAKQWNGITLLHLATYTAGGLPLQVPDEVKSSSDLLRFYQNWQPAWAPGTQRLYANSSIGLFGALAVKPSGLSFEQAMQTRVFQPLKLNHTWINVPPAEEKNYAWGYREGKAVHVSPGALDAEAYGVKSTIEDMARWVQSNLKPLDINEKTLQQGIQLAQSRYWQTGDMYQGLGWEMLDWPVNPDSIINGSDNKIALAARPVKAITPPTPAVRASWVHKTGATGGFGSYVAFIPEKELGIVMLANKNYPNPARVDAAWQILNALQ
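20 mM phosphate pH 7.0 + 0.01% (detergent screen) or 0.0001% Triton X-100; 5.3 nM AmpC reagent; cpd preinc 15 min RT; nitrocefin (800 uM stock) to start; A480 q20 s × 4 min; Activity was normalised to no-enzyme and no-compound control wells.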
NS1 inh = qHTS Assay for Inhibitors of Influenza NS1 Protein Function; Potency, µM (highest dose often 46.1 µM), without a hit: at the top dose activity, positive = more growth; hit rate 0.4% among 270,000; AID 2326, 2010; calls by dose curve; note: potency is the fitted concentration of half-maximal effect; actives are rising curves; nearly all actives have a fitted effect of over 50% in size
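In this qHTS, NS1 from influenza A is expressed in budding yeast, where it slows growth. Cells are switched from glucose to 2% galactose medium (pH 6.0, -URA), treated with compound, and growth recovery is read at OD600.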
AmpC no deterg = qHTS Inhibitors of AmpC Beta-Lactamase (assay without detergent) | hit rate 0.52% among 330,000 | P00811 | Potency, µM (titrated, usually from 57.1 µM), for inactives: at the top dose activity change, negative = inhibition, usual class: inhibitors | AmpC nitrocefin hydrolysis, absorbance 480 nm, 0.0001% Triton | AID 485341, 2010;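 note: potency is the fitted concentration of half-maximal effect; plate controls were no compound for no effect and no enzyme for full effect; nearly all actives have a fitted effect of over 20% in size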
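AmpC (5.3 nM in the dispensed reagent) in 20 mM phosphate pH 7.0 with 0.01% (detergent screen) or 0.0001% Triton X-100 was preincubated with compounds for 15 min at room temperature. Nitrocefin was then added from an 800 uM solution, and hydrolysis was followed at 480 nm.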
Active calls of the source: *; u = inconclusive; x = not tested or not shown. Only a selection was taken, and hits are over-represented in it overall. Unless noted, calls come from the whole dose curve; as a rule, active = well fitted curve in the direction sought with a large enough effect; inconclusive = small, poorly fitted or top-dose-only effect, or another doubt; inactive = no such curve, though single readings can be large; an effect the other way counts as inactive or inconclusive.

SMILES	Shiga inhibitor	Cycloheximide cs	AmpC inh detg	NS1 inh	AmpC no deterg
O=C(Cc1ccccc1[N+](=O)[O-])NNC(=O)Nc1ccc2c(c1)OCO2	2	0	u	-4%	-12%
Cc1c(Cl)cccc1NC(=O)N1CCC(CN2CCOCC2)CC1	x	x	16%	x	x
CC(=O)Nc1ccc(S(=O)(=O)Oc2ccc(C(=S)N3CCCCC3)cc2)cc1	-2	1	-20%	2%	-33%
CN(C)S(=O)(=O)c1cccc(COC(=O)c2ccc(Cl)cc2O)c1	106*	45*	0%	1%	-2%
COc1ccc(-c2cc(-c3ccc(Cl)cc3)c(C#N)c(SCC(=O)O)n2)cc1	13	-4	-3%	23%	49%
Cc1oc(-c2ccccc2)cc1C(=O)Nc1cccc2ccccc12	13	16*	9%	-83%	-55%
CCCSC1=NC2(CCN(C(=O)NC3CCCCC3)CC2)N=C1c1ccc(OC)cc1	x	x	-5%	x	x
Cc1cc(C)n(C(=O)CSc2nc3ccccc3o2)n1	12	18*	28µM*	6%	-4%
COc1cc(NC(=O)c2ccc3oc(=O)c(S(=O)(=O)c4ccccc4)cc3c2)cc(OC)c1	x	x	23%	x	x
COc1cc(CN2CCc3ccccc3C2)ccc1O	54*	30*	-5%	5%	-8%
CC(=O)c1ccc(N(C)C)cc1	-13	0	0%	-10%	-8%
COCc1cc(C)nc(SCC(=O)Nc2ccc3c(c2)OCCO3)c1C#N	19	11*	3%	2%	-18%
O=C1NCCCC1C(=O)N/N=C/c1ccc(Cl)cc1 (stereo unspecified)	14	10	-8%	2%	-20%
O=C1S/C(=C\C=C\c2ccco2)C(=O)N1c1ccccc1	59*	38*	-12%	15%	-43%
Nc1ncc(Br)cc1S(=O)(=O)Nc1cc(C(F)(F)F)cc(C(F)(F)F)c1	12	-4	-5%	-60%	-32%
COc1ccc(NCc2cccn2-c2nnc(N3CCCCC3)s2)cc1OC	x	x	-3%	x	x
CC(C)c1nc2ccc(NC(=O)C3CCCCC3)cc2[nH]1	19	6	1%	-13%	-19%
Cc1ccc(-c2nn(CC(=O)NN3CCOCC3)c(=O)c3ccccc23)cc1	8	-1	-4%	0%	0%
O=C(Nc1nc2ccccc2n1Cc1ccc(Cl)cc1)c1ccco1	14	3	-8%	8%	88%
O=C(N/N=C\c1cc(Br)cs1)c1ccncc1	36	1	0%	-4%	-9%
C=C1CCN(C(CC(C)C)C(=O)NN2CCOCC2)S(=O)(=O)c2ccccc21 (stereo unspecified)	7	-3	x	x	x
Cc1cccc(N2CCN(C(=O)CN3C(=O)COc4ccc(S(=O)(=O)N5CCCC5)cc43)CC2C)c1 (stereo unspecified)	x	x	-1%	x	x
COc1ccc(N/C=C/C(=O)c2ccc(Cl)cc2)cc1	69*	63*	u	8%	-41%
Cc1ccc(NC(=O)C(Cc2ccccc2)NS(=O)(=O)c2ccc3c(c2)c(=O)n(C)c(=O)n3C)cc1 (stereo unspecified)	x	x	19%	x	x
Cc1nc(NS(=O)(=O)c2ccccc2)sc1NC(=O)Nc1ccc(Cl)cc1	-17	-2	-13%	9%	16µM*
SMILES	Shiga inhibitor	Cycloheximide cs	AmpC inh detg	NS1 inh	AmpC no deterg
O=C(OCc1ccccn1)c1ccc(COc2ccc3ccccc3c2)o1	66*	45*	-7%	-37%	5%
CC(=O)Nc1ccc(/C=C2\Sc3ccccc3C2=O)cc1	25	5	-1%	0%	-11%
Cc1ccc(C(=O)NCC(=O)OCC(=O)c2ccc(Br)s2)cc1	x	x	u	x	-33%
COc1ccccc1CN1CCCC(CN(CCN(C)C)C(=O)C2CCCC2)C1 (stereo unspecified)	6	-2	u	6%	-16%
Cc1cnc(NC(=O)COc2ccc3c(c2)CCC3)s1	61*	60*	2%	-10%	-22%
CC1=C(C#N)C(NC(=O)c2cccc(Cl)c2)(C(F)(F)F)C(=O)N1 (stereo unspecified)	-6	-4	-3%	-1%	-9%
Nc1nccc(/C=C/c2ccc(Cl)cc2)n1	72*	44*	-11%	-2%	-6%
CC(C)[C@H](NC(=O)c1ccccc1Cl)C(=O)OCC(=O)N1CCCCC1	x	x	x	x	-8%
CCOc1ccccc1NC(=O)COn1nnc2ccccc21	37	17*	-10%	-50%	-44%
COc1ccc(S(=O)(=O)N2Cc3ccccc3CC2C(=O)Nc2nccs2)cc1OC (stereo unspecified)	92*	43*	u	-34%	-44%
O=C(CSc1nnc(-c2cccnc2)o1)N1CCCCC1	32	5	-14%	9%	-3%
CC1CCCCC12NC(=O)N(CC(=O)OCC(=O)N(C)C1CCCCC1)C2=O (stereo unspecified)	x	x	7%	x	81%
COc1ccccc1OCC(O)Cn1c(Br)nc2c1c(=O)[nH]c(=O)n2C (stereo unspecified)	-25	-5	u	3%	2%
COc1ccccc1-c1c(C)nn2c(C)cc(C)nc12	-3	-2	u	-5%	10µM*
COc1ccc2oc(=O)c(C(=O)N3CCN(C(=O)c4ccccc4)CC3)cc2c1	-10	-3	u	4%	-1%
O=C(C#Cc1ccccc1)Nc1ccc(F)cc1	32*	34*	-9%	-51%	-24%
CCOc1ccc(C(=O)Nc2ccc3[nH]ncc3c2)cc1	32	19*	-15%	27%	-10%
CC(C)C[C@H](NC(=O)CNC(=O)[C@H](C)NC(=O)[C@H](CC(C)C)NC(=O)[C@H](CCCNC(=N)N)NC(=O)[C@H](Cc1cnc[nH]1)NC(=O)[C@@H](NC(=O)[C@@H](NC(=O)[C@@H]1CSSC[C@H](NC(=O)[C@@H](N)CO)C(=O)N[C@@H](CC(N)=O)C(=O)N[C@@H]([C@@H](C)O)C(=O)N[C@@H](C)C(=O)N[C@@H]([C@@H](C)O)C(=O)N1)C(C)C)[C@@H](C)O)C(=O)N[C@@H](CC(C)C)C(=O)N[C@@H](CO)C(=O)N[C@@H](CCCNC(=N)N)C(=O)N[C@@H](CO)C(=O)NCC(=O)NCC(=O)N[C@H](C(=O)N[C@H](C(=O)N[C@@H](CCCCN)C(=O)N[C@@H](CC(=O)O)C(=O)N[C@@H](CC(N)=O)C(=O)N[C@@H](Cc1ccccc1)C(=O)N[C@H](C(=O)N1CCC[C@H]1C(=O)N[C@H](C(=O)N[C@@H](CC(N)=O)C(=O)N[C@H](C(=O)NCC(=O)N[C@@H](CO)C(=O)N[C@@H](CCCCN)C(=O)N[C@@H](C)C(=O)N[C@@H](Cc1ccccc1)C(N)=O)C(C)C)[C@@H](C)O)C(C)C)C(C)C)C(C)C	-8	-5	x	x	x
CCCCCCOc1ccc(CN2CCN(CCO)CC2)cc1	61*	38*	0%	-23%	119%
NC(=O)c1ccc(NC(=O)CSc2cn(CC(=O)N3CCOCC3)c3ccccc23)cc1	-7	9	-9%	1%	-3%
O=C(N1CCCC1)C(F)(F)Oc1ccc(F)cc1	32*	14	-1%	-5%	-7%
CCC1C(=O)NCCN1C(=O)c1ccc(OC)c(OC2CCN(C(C)=O)CC2)c1 (stereo unspecified)	-1	-2	-9%	-6%	-5%
CCOc1ccc(NC(=O)NC(=O)N(C)S(=O)(=O)c2ccc(C)cc2)cc1	19	-3	2%	x	-18%
O=C(O)c1cccc(NC(=O)c2ccc3c(c2)C(=O)N(C2CCCCC2)C3=O)c1	108*	44*	0%	u	-15%
Cc1ccc(CNC(=O)CCCc2ccccc2)cc1	3	27	5%	-4%	-10%
SMILES	Shiga inhibitor	Cycloheximide cs	AmpC inh detg	NS1 inh	AmpC no deterg
Cc1cc(O)c2c(c1O)C(=O)[C@]13C(=C2O)C(=O)[C@@H]2[C@@H](O)[C@H]1[C@@H]1[C@H](O)[C@H]3C(=O)C3=C(O)c4c(O)cc(C)c(O)c4C(=O)[C@]312	x	x	x	x	28µM*
Cn1cc(C2CC(c3ccccc3)=NN2C(=O)c2ccccc2)c2ccccc21 (stereo unspecified)	41	22*	7%	-12%	-1%
COC(=O)CSc1nc2sc3c(c2c(=O)n1Cc1ccccc1)CCC(C(C)(C)C)C3 (stereo unspecified)	x	x	12%	x	x
c1ccc2sc(NC3=NCCN3)nc2c1	65*	30*	-7%	-54%	-30%
Cc1ccc(C(C)C)c(OCC(=O)NNC(=O)Cn2[nH]c(=O)c3ccccc3c2=O)c1	x	x	1%	x	-10%
CCCn1c(SCC(=O)Nc2cc(Cl)ccc2OC)nc(O)cc1=O	x	x	8%	x	-45%

High-throughput results (PubChem BioAssay)
